# Compounds with a hit are over-represented: about 21% of the library has one in this group of screens.
# HCV inh = inhibitors of hepatitis C virus infection. Potency, µM (top dose mostly 41.8 µM), for the others: at the top dose activity change, negative = inhibition, most hits filed as inhibitors. Huh7.5.1 HCVcc-Cre infection, luciferase reporter, 44 h. 340,000 compounds, 3.4% hits; further: potency means the concentration at half of the fitted maximal effect; on the % scale 0 is the no-effect control and ±100 the full control effect
#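 HCVcc-Cre virus at an moi near 0.5 was added right after compound to cells cultured 4 h from seeding (1,000 cells/well). Luciferase activity was determined 44 h later, 15 min after substrate addition at RT.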
# CHX counter = counter-screen for Shiga toxin inhibitors: cycloheximide protein synthesis inhibition; cell reporter, cycloheximide protein synthesis inhibition counterscreen; max response, %; 300,000 compounds, 12% hits; AID 2314; in the data active means max response mostly above about 13%, no sharp cut-off; inactive means mostly below about 14%; further: read at 38.3 µM for the half of the compounds with a filed dose; 0% is about no effect
# Pf growth 48h = inhibits P. falciparum growth in the first generation, 48 h; Potency, µM (top dose mostly 28.7 µM), for the others: top-dose activity change, negative = inhibition, actives largely listed as inhibitors; 310,000 compounds, 5.9% hits; P. falciparum luciferase growth in erythrocytes, 48 h; further: potency means the concentration at half of the fitted maximal effect; on the % scale 0 is the no-effect control and ±100 the full control effect
#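 Firefly luciferase activity from engineered P. falciparum reports growth; inhibitors lower the luminescent signal. Cultures contained 2% hematocrit erythrocytes at 0.1% final parasitemia.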
# HCMV inh = inhibitors of human cytomegalovirus; HFF cells, HCMV-luciferase reporter, 72 h; active compounds read low; AID 1259415; 410,000 compounds, 4.5% hits; activity change, negative = inhibition, % at 57.5 µM; in the data active means activity change below about -60%; inconclusive means no clear call, values can overlap the other calls; inactive means above about -39%; further: on the % scale 0 is the no-effect control and ±100 the full control effect
#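 HFF cells seeded 16 h at 37C, treated with compounds, infected with luciferase-reporter HCMV at MOI 1 PFU/cell; luciferase read at 72 h post infection, normalized to buffer-only and Salinomycin controls.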
# Pf growth 96h = inhibits malaria parasite growth, 96 h; P. falciparum luciferase reporter growth, 96 h; Potency, µM (top dose mostly 28.7 µM), for the others: at the highest dose activity change, negative = inhibition, usual class: inhibitors; 320,000 compounds, 6.9% hits; AID 504834; further: potency means the concentration at half of the fitted maximal effect; on the % scale 0 is the no-effect control and ±100 the full control effect
#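 Cell-based qHTS: luciferase-tagged P. falciparum in erythrocytes (2% hematocrit, 0.05% parasitemia final) incubated with compounds for 96 hours, 37 C, 5% CO2; luciferase detection reagent then added and luminescence measured.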
# Shiga toxin inh = inhibitors of Shiga toxin in Vero cells; inhibition, % at 38.7 µM; AID 2315; 290,000 compounds, 9.2% hits; Vero cells, Shiga toxin protein synthesis inhibition reporter; in the data active means inhibition mostly above about 28%, no sharp cut-off; inactive means mostly below about 43%; further: 0% is about no effect
# The depositor's hits bear a star; ? = inconclusive; / = no result given; [ ] = dose if it differs, or a comment. Unless noted, the call rests on the fitted dose curve; in most records, active means well fitted inhibition curve with a large enough effect; inconclusive means small, poorly fitted or top-dose-only effect, or another doubt; inactive means no such curve, though single readings can be large or run the other way.
SMILES,HCV inh,CHX counter,Pf growth 48h,HCMV inh,Pf growth 96h,Shiga toxin inh
O=C(CSc1nc2ncccc2[nH]1)NCCc1ccccc1,4%,-4,25%,11,13%,6
CCOC(=O)CC(=O)c1[nH]c(C)c(C(=O)OCC)c1C,-7%,26*,20%,?,40%[5.75 µM],46
Cn1c(SCc2nc(-c3ccc(Cl)cc3)no2)nnc1-c1ccccc1,3%,-1,/,-6,0%,-7
Cc1cc(NC(=O)CSc2cn(CCNC(=O)c3ccc(Cl)cc3)c3ccccc23)no1,?,38*,-15%,-2,-60%,13
O=C(c1cc(-c2ccccc2Cl)on1)N1CCCC1,-10%,14*,0%,?,324%,33
O=C(NCCCN1CCOCC1)c1cc(-c2ccc(Cl)s2)nc2ccccc12,?,/,17µM*,-11,?,/
Nc1nncn1C(=O)c1cccs1,16%,-3,68%,-3,/,5
Cc1c(O)ccc(NC(=O)/C=C/c2ccccc2)c1C,7%,12,13%,?,?,48*
Clc1ccc(C[n+]2cc(-c3ccccc3)n3c2CCC3)cc1Cl,-21%,1,?,-72*,?,-15
CCOc1ccc(N2C(=O)CC(SCCN)C2=O)cc1 (stereo unspecified),10%,31*,134%,28,-10%,76*
CN(C)c1ccc(C(=O)c2ccc(N(C)C)c3ccccc23)cc1,11µM*,25*,?,-80*,-22%,68*
CC(=O)N1CCCC1(C(=O)O)c1ccccc1 (stereo unspecified),9%,2,56%,-19,61%,11
CCC1CCCCN1S(=O)(=O)c1ccc2c(c1)CCN2C(C)=O (stereo unspecified),6%,-4,6%,-17,-20%,-6
COc1ccccc1C(=O)N/N=C/c1ccc(Cl)s1,15%,49*,42%,56,?,78*
COc1ccc(-c2c3c(=O)n(C)c(=O)n(C)c3cn2-c2cccc(N)c2)cc1,/,/,/,-2,/,/
N=c1sc2ccccc2n1-c1ccccc1,?,-2,-5%,-21,-13%,-11
Cc1cccc(/C(N)=N/OC(=O)c2ccoc2C)c1,-2%,38*,?,87,16%,68*
Cc1ccc(-c2nc(CS(=O)CC(=O)NCCc3ccc(Cl)cc3)c(C)o2)cc1 (stereo unspecified),/,/,/,-10,/,/
O=[N+]([O-])c1ccc(NN=Cc2cc(Br)ccc2O)nc1,?,/,/,-100*,/,/
COc1ccc2nc(-c3ccc(N)cc3)[nH]c2c1,6%,13,-40%,29,?,10
Cc1nc2sc(C)c(C)c2c(=O)o1,4%,-3,1%,109,-26%,-9
CCCCNC(=O)O[C@H]1C[C@@H]2CCN3C(=O)CCC(C)(C)[C@H](C1)[C@H]23,13%,-3,1%,-37,-10%,13
COc1ccc(Nc2nc(-c3sc(NC(C)=O)nc3C)cs2)cc1,/,-1,/,/,10µM*,1
Cc1sc(NC(=O)Nc2ccccc2)c(C(N)=O)c1C,2%,43*,86%,22,-28%,72*
COc1cc(Cl)c(C)cc1NCC(=O)Nc1cccc(S(=O)(=O)N2CCCC2)c1,?,/,?,13,?,/
SMILES,HCV inh,CHX counter,Pf growth 48h,HCMV inh,Pf growth 96h,Shiga toxin inh
COc1ccc(CNC(=O)CCC2N=C3c4ccccc4N=C(SCc4cccc(F)c4)N3C2=O)cc1 (stereo unspecified),/,/,/,65,/,/
COc1ccc(-n2c(O)c(Cc3ccccc3)c(=O)n3nc(-c4ccccc4)c(=O)cc23)cc1,16%,11*,1%,-10,-3%,13
O=C(Cn1ncc(Cl)c(Cl)c1=O)NC1CCCCC1,2.8µM*,/,-24%,0,?,/
Cc1[nH]c2ccccc2c1C(=O)COC(=O)c1ccccc1O,11µM*,/,/,10,/,/
Cc1ccccc1S(=O)(=O)Cc1ccc(C(=O)NCCN(Cc2ccccc2)C(C)C)o1,-6%,-2,5.2µM*,-25,-9%,-8
Cc1ccccc1/C=C/c1nc2ccccc2c(=O)[nH]1,-24%,45*,253%,67,97%,84*
CC(C)(C)c1ccc(-n2ncc3c2CCCC3NC(=O)c2csnn2)cc1 (stereo unspecified),5%,5,?,-8,13%,12
O=[N+]([O-])c1cccnc1N1CCC(c2cc(-c3ccc(Cl)cc3Cl)n[nH]2)CC1,22µM*,-2,?,-17,/,-9
Cc1cc(NC(=O)c2cccnc2)cc(-c2nc3cc(Cl)ccc3o2)c1O,/,/,/,1,/,/
C[C@@H]1CN([C@H](C)CO)C(=O)Cc2cc(NS(=O)(=O)c3cn(C)cn3)ccc2O[C@H]1CN(C)S(=O)(=O)c1ccc(Cl)cc1,21%,/,/,24,/,/
O=S(=O)(Nc1ccc(-c2nc3cccnc3s2)cc1)c1cc(F)ccc1F,17%,37*,41%,-3,51%,67*
COc1cc(C(=O)Nc2ccc(O)cc2)ccc1OC(C)=O,-26%,14,35%,18,/,20
COc1cc(NC(=O)Cn2c(-c3cncs3)nc3ccccc32)cc(OC)c1OC,-1%,11,2.3µM*,94,18%,12
Cc1ccc2oc(C(=O)Nc3nc(-c4ccc(F)cc4)ns3)c(C)c2c1,/,/,/,46,/,/
Nc1nc(SCC(=O)Nc2ccc(C(F)(F)F)cc2)[nH]c(=O)c1NC(=O)c1ccc(F)c(F)c1,8%,0,5%,25,?,-4
Cc1ccc(SCc2ccc(C(=O)NCc3ccncc3)cc2)cc1,-24%,8,-10%,-78*,5%,26
Oc1ccccc1C1=Nc2ncnn2C(c2ccc(F)cc2)C1 (stereo unspecified),-14%,-3,33%,77,12µM*,-4
CC(C)NC(=O)CSc1nc2ccccc2n1CC(=O)N(C(C)C)C(C)C,-10%,20*,5%,?,4.1µM*,46*
CCS(=O)(=O)NC(C)C(c1cccs1)N1CCN(c2ccc(F)cc2)CC1 (stereo unspecified),3%,5,-1%,-2,7%,-4
NC(=O)c1ccccc1NC(=O)/C=C/c1ccc(Cl)cc1,-22%,48*,127%,21,134%,90*
CCCNC(=O)c1nnsc1S(=O)(=O)c1ccc(Cl)cc1,6.3µM*,27*,0%,-99*,7%,30
COc1ccccc1N(CC(O)CN1C(C)CCCC1C)S(=O)(=O)c1ccccc1 (stereo unspecified),8%,-4,-4%,-27,-2%,-8
CCCOC(=O)c1ccc(NC(=O)CCC(=O)OCC)cc1,1%,29*,7%,29,?,79*
CCOC(=O)C1(Cc2ccccc2)CCCN(C(=O)c2cnn(CC)c2)C1 (stereo unspecified),16%,29*,14%,-14,?,73*

# Compound activity (PubChem BioAssay)
